Holding throughout (assay): glycan array binding signal (z-score within array); higher = stronger binding
Conditions in all cases: glycan notation: IUPAC condensed, linker removed

Experiment [1] deals with Neu5Ac(a2-3)Gal(b1-3)[Neu5Ac(a2-6)]GlcNAc(b1-3)[Fuc(a1-3)[Gal(b1-4)]GlcNAc(b1-6)]Gal(b1-4)Glc. In a few lines:
(§1)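 From the Consortium for Functional Glycomics database, 3228 arrays were curated, keeping only those whose protein sequence was available. Binding is given as a within-array Z-score averaged across arrays sharing a protein sequence and across linkers. Negative Z-scores can be read as non-binding.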

In experiment [2] the target is Neu5Ac(a2-3)Gal(b1-4)GlcNAc(b1-2)Man. In a few lines: as §1
Experiment [3] has as its target Neu5Ac(a2-3)Gal(b1-4)[Fuc(a1-3)]GlcNAc(b1-3)Gal(b1-4)[Fuc(a1-3)]GlcNAc(b1-3)Gal(b1-4)[Fuc(a1-3)]GlcNAc. The method, boiled down: as §1
For experiment [4], the target named is Neu5Ac(a2-3)Gal(b1-4)[Fuc(a1-3)]GlcNAc(b1-3)GalNAc. The method, boiled down:
as §1

Experiment [5] has as its target Neu5Ac(a2-6)Gal(b1-4)GlcNAc(b1-3)Gal(b1-4)GlcNAc(b1-3)Gal(b1-4)GlcNAc. In a few lines:
as §1

Experiment [6] deals with Neu5Ac(a2-6)Gal(b1-4)GlcNAc(b1-6)GalNAc. The method, boiled down:
as §1

The target in experiment [7] is Neu5Ac(a2-8)Neu5Ac(a2-3)Gal(b1-3)GalNAc(b1-4)[Neu5Ac(a2-8)Neu5Ac(a2-3)]Gal(b1-4)Glc. The method, boiled down: as §1
Another experiment concerns the target Neu5Ac(b2-6)GalNAc. The method, boiled down:
as §1

The target of experiment [8] is Neu5Ac9Ac(a2-3)Gal(b1-3)GlcNAc. In a few lines:
as §1

Shown is part of a subset that was picked to be rich in the strongest signals.

B1: OrfX (Escherichia coli), Q9X4B6_ECOLX (protein)
chain: MIKIARIAVTLGLLSSLGAQAYAAGLVVNDNDLRNDLAWLSDRGVIHLSLSTWPLSQEEIARALKKAKPSYSSEQVVLARINQRLSALKADFRVTGYTSTDQPGTPQGFGQTQPADNSLGLAFNNSGEWWDVHLQGNVEGGERISNGSRFNANGAYGAVKFWNQWLSFGQVPQWWGPGYEGSLIRGDAMRPMTGFLMQRAEQAAPETWWLRWVGPWQYQISASQMNQYTAVPHAKIIGGRFTFTPFQSLELGASRIMQWGGEGRPQSFSSFWDGFTGHDNTGTDNEPGNQLAGFDFKFKLEPTLGWPVSFYGQMVGEDESGYLPSANMFLGGVEGHHGWGKDTVNWYVEAHDTRTNMSRTNYSYTHHIYKDGYYQQGYPLGDAMGGDGQLIAGKVELITEDNQRWSTRLVYAKVNPENQSINKAFPHADTLKGLQLGWSGDVYQSVRLNTSLWYTNANNSDSDDVGASAGIEIPFSL
As to B1, the “glycan array binding signal (z-score)” value in [1] is -0.357; in [2], 7.89; in [3], -0.34; in experiment [4], 7.1; in [5] it was -0.288; in experiment [6], 3.4. Besides, the “glycan array binding signal (z-score)” value is -0.409 in experiment [7], -0.166 in the experiment with Neu5Ac(b2-6)GalNAc and -0.162 in [8].

(Values after the supplement of paper PMC8728848.)
